Screening results (PubChem BioAssay)
AddAB inh: less growth of phage-infected E. coli with AddAB; E. coli expressing H. pylori AddAB, absorbance growth; inhibition, % at 11.9 µM; actives 0.29% (n = 330,000); AID 435030; in the data active = inhibition above about 12%;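 also: 0% = vehicle wells of infected cells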
E coli growth-1: bacterial growth inhibition, counter-screen for AddAB inhibitors | E. coli V3065 growth, OD600 absorbance, 18 h | inhibition, % at 11.9 µM | actives 0.27% (n = 330,000);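 active = inhibition above the campaign's mean inhibition across all tested compounds plus 3 SD, cut at about 9.9% in these data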;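 also: uninfected addAB+ strain grown without phage in ampicillin broth; 0% = DMSO wells and 100% = ciprofloxacin 0.95 µg/ml wells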
Tat transport: E. coli Tat transport inhibition; E. coli MC4100 TorA-mCherry Tat export, fluorescence; inhibition, % at 10 µM; actives 0.036% (n = 340,000); AID 488895;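 active = mean replicate inhibition at least 50% and at least half of replicates individually reaching 50%; inconclusive = only one of the two criteria met; inactive = neither criterion met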;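 also: exported cargo escapes ClpAP degradation while cytoplasmic cargo is degraded and loses fluorescence; 0% = median of neutral control wells and 100% = median of NaSCN control wells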
E coli growth-2: inhibitors of Escherichia coli growth; OD600, 23 h; active compounds read low; OD600 absorbance (concentration not given with the values); actives 0.21% (n = 330,000);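 active = OD600 absorbance below the run mean of sample wells minus 3.6 SD, in any replicate, cut at about 0.56 in these data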
phage Ecoli inh: E. coli growth loss with phage present; growth absorbance; inhibition, % at 11.9 µM; actives 0.26% (n = 360,000); AID 651602; in the data active = inhibition above about 11%
RecBCD conf: growth loss of phage-infected V66 E. coli, RecBCD confirmation screen | shares compounds with phage Ecoli inh | E. coli V66 + T4 2- phage, growth OD | inhibition, % at 11.9 µM | actives 45% (n = 890) | AID 651982;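 active = mean inhibition over triplicates exceeding the hit threshold derived in the original primary screen, cut at about 11% in these data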
Ecoli viability: counter-screen for RecBCD inhibitors: inhibitors of bacterial viability. shares compounds with phage Ecoli inh. inhibition, % at 11.9 µM. actives 29% (n = 890). E. coli viability, absorbance (OD) growth; in the data active = inhibition above about 20%;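 also: E. coli strain V66 grown with compound alone and no phage infection; 0% = bacteria with DMSO vehicle only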
AddAB counter: growth loss of phage-infected AddAB E. coli, RecBCD counter-screen | actives 45% (n = 890) | shares compounds with phage Ecoli inh | E. coli expressing H. pylori AddAB + T4 phage, OD growth; gene 2 mutant T4, recBCD-deleted host | inhibition, % at 11.9 µM | AID 651984;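 active = mean inhibition above the solvent-only control wells' mean plus 3 SD, cut at about 22% in these data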;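 also: higher means less bacterial growth from phage killing when AddAB is blocked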
* hit, by the source's call; ? = inconclusive; / = no result given. A selection: hits, their analogues and other compounds. The true share with any hit is near 0.5%.

SMILES	AddAB inh	E coli growth-1	Tat transport	E coli growth-2	phage Ecoli inh	RecBCD conf	Ecoli viability	AddAB counter
Oc1c(Cl)cc(Cl)cc1C=NNC(=S)NC1CC2C=CC1C2 (stereo not drawn)	/	/	/	0.704	/	/	/	/
O=C(NC(NC(=S)Nc1ccccc1O)C(Cl)(Cl)Cl)c1ccco1 (stereo not drawn)	9.0	3.8	-14.3	0.607	5.6	/	/	/
O=C(CN(Cc1ccc(F)cc1)C(=O)CNS(=O)(=O)c1ccc(F)cc1)NCC1CCCO1 (stereo not drawn)	0.6	0.5	-0.6	0.677	-0.5	/	/	/
O=C(NN1C(=O)NC2(CCCCC2)C1=O)c1ccc(Cl)c(Cl)c1	-3.3	-2.8	4.5	0.611	-2.4	/	/	/
O=C(c1cccc(C(F)(F)F)c1)N1CCc2c([nH]c3ccccc23)C1C(F)(F)F (stereo not drawn)	3.1	-0.2	15.2	0.694	74.8*	0.1	-1.0	1.8
Cc1ccc(N2CCN(S(=O)(=O)c3c(C)noc3C)CC2C)cc1 (stereo not drawn)	1.5	-1.9	1.9	0.724	0.9	/	/	/
CCC(C)NC(=O)C1c2ccccc2C(=O)N1Cc1cc(OC)ccc1OC (stereo not drawn)	-0.5	1.4	2.9	0.72	14.1*	1.3	0.7	3.0
CNC(CC(C)C)C(=O)NC1C(=O)NC(CC(N)=O)C(=O)NC2C(=O)NC3C(=O)NC(C(=O)NC(C(=O)O)c4cc(O)cc(O)c4-c4cc3ccc4O)C(O)c3ccc(c(Cl)c3)Oc3cc2cc(c3OC2OC(CO)C(O)C(O)C2OC2CC(C)(N)C(O)C(C)O2)Oc2ccc(cc2Cl)C1O (stereo not drawn)	-1.9	1.3	-34.8	/	11.4*	4.2	7.6	15.3
COc1ccc(-n2c(Cc3cccn3C)nnc2SCC(=O)Nc2ccccc2)cc1	7.0	-1.6	0.8	0.772	2.4	/	/	/
CN(C)c1ccc(-c2cc(O)c3ncccc3c2)cc1	7.4	10.8*	-8.9	/	13.9*	1.5	2.4	1.5
Cc1noc(C)c1COC(=O)c1cc(S(=O)(=O)N2CCOCC2)ccc1Cl	-3.7	1.5	21.8	0.676	3.3	/	/	/
O=C(CSc1ccc(-c2ccccn2)nn1)c1ccc([N+](=O)[O-])cc1	6.9	5.3	-4.3	0.657	11.6*	-0.7	-0.4	4.5
CC(=O)NC(c1ccc(C)cc1)c1cc(Cl)c2cccnc2c1O (stereo not drawn)	/	/	-7.5	/	20.9*	11.9*	16.0	17.5
Cn1c(=O)n(CC(=O)NCc2cccnc2)c2ccccc21	-1.2	0.4	1.0	0.715	3.4	/	/	/
CCOC(=O)c1[nH]c2cc(OC)c(OC)cc2c1NC(=O)c1nonc1C	-0.2	0.2	3.4	0.715	14.0*	-0.3	0.7	-0.5
Cc1csc2ncc(C(=O)Nc3ccc(C(F)(F)F)cc3)c(=O)n12	-0.9	0.2	3.5	0.736	2.1	/	/	/
N#Cc1ccccc1NC(=S)NC(=O)C1CCC1	/	/	10.0	0.621	0.5	/	/	/
CN(C)CCOc1ccc2c(c1)C(=O)C(=Cc1ncc([N+](=O)[O-])n1C)C2	/	/	/	/	94.9*	86.6*	96.4*	100.2*
FC(F)(F)c1ccc(NC(=S)NC2CCCCC2)cc1	9.6	9.3	0.1	0.635	14.7*	6.7	7.6	9.2
CCNS(=O)(=O)c1ccc(NC(=O)Cn2nc(C(F)(F)F)cc2C)cc1	11.2	10.5*	-10.1	0.685	12.0*	4.5	5.5	7.4
CC(O)c1nc2ccccc2n1CC(=O)Nc1ccc2c(c1)OCCO2 (stereo not drawn)	1.7	0.1	-8.5	0.749	1.1	/	/	/
CCCC(=O)NC(c1ccc(OC)c(OC)c1)c1cc(Cl)c2cccnc2c1O (stereo not drawn)	7.6	10.6*	-5.2	0.663	14.1*	10.4	12.9	19.1
CCCC1S/C(=N/N=C/c2ccc(C)cc2)N(Cc2ccc(OC)cc2)C1=O (stereo not drawn)	0.2	0.5	-9.9	/	2.2	/	/	/
Cc1ccc(C)c(NS(=O)(=O)c2c(C)nc3sccn3c2=O)c1	-2.0	0.3	-9.7	0.697	98.6*	-1.9	-2.0	-2.4
